The inhibition is the drop in the measured response relative to a control, in per cent.

The nature of experiment [1]: inhibitors of TNFa-induced NFkB p65 translocation, primary screen, imaging, HUVEC, MLSMR starter and 10KST1 sets (AID 438;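 active = inhibition above 20% together with a positive visual image hit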;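 also: compound added about 3h40 before a 20 min TNFalpha stimulation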;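 as to inhibition: signal is the nuclear over cytoplasmic p65 intensity ratio per well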). As to conditions: HUVEC TNFa-induced p65 nuclear translocation; cell count: measured here: nuclei count (cytotoxicity indicator), at 2.08 µM; inhibition: at 2 µM, stronger effect = higher value, 0% TNFa-plus-vehicle, 100% no-TNFa wells.
Experiment [2] is described as follows: endothelial E-selectin expression blockers – imaging, HUVEC, immunofluorescence, MLSMR starter and 10KST1 sets, primary screen (AID 487;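 active = visually confirmed hit in the image check and inhibition above 20%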;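 as to inhibition: signal is fraction of cell area covered by stained E-selectin grains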;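 as to nuclei count: 100% = median nuclei count of all wells on the same plate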). As to conditions: HUVEC TNFalpha-induced E-selectin immunofluorescence imaging, at 2 µM; inhibition: stronger effect = higher value; nuclei count: measured here: cell number, toxicity.
The nature of experiment [3]: Primary imaging screen for DUSP6 inhibitors that restore phospho-Erk in transfected HeLa cells, chemical complementation (AID 609;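 active = compounds giving at least 50% inhibition in the cell-based MKP-3 phosphatase rescue imaging test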;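 as to inhibition: phospho-Erk level distribution per well compared with pooled transfected vehicle control wells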). As to conditions: HeLa MKP-3 transfected, phospho-Erk imaging KS statistic, at 10 µM, cells stimulated with TPA for 15 min.
Experiment [4] concerns the target Dual specificity protein phosphatase 6 (Homo sapiens) (UniProt Q16828). The description is as above. As to conditions: HeLa MKP-3 transfected, phospho-Erk imaging KS statistic; at 10 µM; stronger effect = higher value; cells stimulated with TPA for 15 min.
For experiment [5], the target named is Voltage-gated potassium channel subunit beta-2 (Rattus norvegicus) (UniProt P62483). Kind of experiment: inhibitors of rat Kvbeta2 reductase activity – biochemical, NADPH fluorescence, primary screen (AID 622;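 active = fluorescence slope higher than the sample average by over 3 SD, cut at about -0.22 in these data, passing the limit was not always enough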;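 also: slope of raw intensity against log time taken from 70 to 1610 s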). As to conditions: recombinant KvBeta, 4-cyanobenzaldehyde reduction, at 10 µM, stronger effect = higher value.
Experiment [6] has the same target. Kind of experiment: enhancers of rat Kvbeta2 NADPH turnover – biochemical, NADPH fluorescence, primary screen (AID 623;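 active = NADPH fluorescence slope more negative than the mean of all samples by about 3 SD, 99.7% confidence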;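 also: fluorescence intensity change per second fitted from 20 to 320 s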). The settings on record: Recombinant KvBeta, NADPH fluorescence decrease slope, 10 min; at 10 µM; stronger effect = lower value.
Experiment [7] concerns the target Alpha-2C adrenergic receptor (Homo sapiens) (UniProt P18825). Kind of experiment: compounds altering alpha2C-coupled GIRK flux – cell-based, HEK293 alpha2C/GIRK1/2, thallium flux, primary screen (AID 624;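 active = fluorescence slope after compound addition differing from the mean of all screened samples at 99.7% confidence, in either direction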;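 also: slope of fluorescence ratio to pre-addition baseline per second over 15 to 24 s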). The settings on record: thallium flux BTC fluorescence, at 10 µM, actives lie on both sides.
A short description of experiment [8]: inhibitors of larval lipid processing in zebrafish, primary screen, whole organism, PED6 fluorescence, gall bladder and intestine (AID 686;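 active = a full or partial loss of lipid-probe fluorescence in the fish gall bladder, intestine or both, judged by eye; inactive = no fluorescence loss, or compound toxic to the fish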;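 also: larvae 5 to 7 days old with five fish per well; signal comes from phospholipase A2 cleavage of quenched PED6 carried via bile; overnight exposure to compound and PED6 before scoring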). As to conditions: Zebrafish larvae PED6 lipid processing, fluorescence scoring; screened at 20 µM (by protocol).
A short description of experiment [9]: loss of swimming-algae plug formation – whole organism, Chlamydomonas reinhardtii, WT vs cilia-less mutant, absorbance, 96-well, primary screen (AID 463189).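 Also: 0% = wild type cc124 cells in DMSO and 100% = ciliumless bld1 mutant cells.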 As to conditions: Chlamydomonas reinhardtii gravitaxis, OD600 absorbance, 2 days; at 10 µM; stronger effect = higher value.
A short description of experiment [10]: blockers of RIG-like receptor reporter activation – cell-based, Sendai virus stimulus, luciferase, 10K MLSCN set, TLR/RLR signaling modifier project, primary screen (AID 602276;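 active = inhibition at or above 50% at 10 µM; inactive = inhibition below 50%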;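 also: firefly luciferase from ISG56 promoter only with Renilla not read in this screen; 0% = Sendai virus plus DMSO and 100% = medium plus DMSO without virus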). As to conditions: HEK293 RL24 IRF3 luciferase reporter, at 10 µM, stronger effect = higher value. (In a reporter assay the amount or activity of a reporter protein is the signal.)
The nature of experiment [11]: TLR3 IRF3 reporter activation blockers – cell-based, poly I:C stimulus, luciferase, 10K MLSCN set, primary screen (AID 602277;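 active = inhibition of the reporter signal at or above 50%; inactive = inhibition below 50%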). As to conditions: HEK293-TLR3 RL24 IRF3 luciferase reporter, at 10 µM, stronger effect = higher value.
Experiment [12] is described as follows: reduction of polyQ htt aggregates in cells – imaging, exon1htt(103Q)mCFP cells, high-content imaging, primary screen (AID 483;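 active = visual image review flags a hit and inhibition of aggregation exceeds 20%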;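 also: compound exposure lasted 3 days before fixation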;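 as to nuclei count: percent of the per-plate median nuclei count of sample wells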). The settings on record: exon1htt(103Q)mCFP cell line, aggregate imaging, at 2 µM; inhibition of aggregation: stronger effect = higher value; nuclei count: measured here: cell count, toxicity.
The target in experiment [13] is Muscarinic acetylcholine receptor M4 (Homo sapiens) (UniProt P08173). Kind of experiment: M4-linked GIRK flux change, two-sided – cell-based, HEK293 M4/GIRK, thallium flux, BTC-AM, M4 allosteric agonist project, primary screen (AID 625;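 active = fluorescence slope after compound addition differing from the mean of all tested samples at 99.7% confidence, mostly higher but some lower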;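 also: thallium influx through GIRK channels coupled to M4 in HEK293 cells with BTC-AM dye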). As to conditions: at 10 µM, actives lie on both sides.
[14] abbreviates: measured here: cell density z-score.
Where [15] appears, read: measured here: nuclear c-Myc green intensity z-score.
The mark [16] stands for this setting: measured here: nuclear pErk red intensity z-score, stronger effect = higher value.

SMILES strings stand for the structures. Values joined by “and” are separate entries in the source; they are usually repeats but may differ in a detail not shown here. Identical values can stand only once. Active and inactive are the calls of the source.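 The calls were made as follows, unless noted: active = inhibition at or above 50% relative to wild type and mutant plate controls; inactive = inhibition below 50%.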

Sequence of Dual specificity protein phosphatase 6 (Homo sapiens) (Q16828 whole entry, looked up): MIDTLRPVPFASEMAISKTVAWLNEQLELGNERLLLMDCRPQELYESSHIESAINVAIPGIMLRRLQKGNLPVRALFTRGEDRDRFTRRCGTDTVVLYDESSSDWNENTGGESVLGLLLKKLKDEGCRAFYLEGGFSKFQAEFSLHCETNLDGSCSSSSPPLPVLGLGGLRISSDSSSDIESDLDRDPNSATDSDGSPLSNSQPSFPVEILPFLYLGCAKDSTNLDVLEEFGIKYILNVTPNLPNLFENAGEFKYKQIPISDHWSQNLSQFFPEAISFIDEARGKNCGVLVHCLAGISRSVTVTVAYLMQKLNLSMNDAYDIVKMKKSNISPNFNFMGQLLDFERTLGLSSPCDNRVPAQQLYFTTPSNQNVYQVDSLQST
Sequence of Alpha-2C adrenergic receptor (Homo sapiens) (P18825 whole entry, looked up): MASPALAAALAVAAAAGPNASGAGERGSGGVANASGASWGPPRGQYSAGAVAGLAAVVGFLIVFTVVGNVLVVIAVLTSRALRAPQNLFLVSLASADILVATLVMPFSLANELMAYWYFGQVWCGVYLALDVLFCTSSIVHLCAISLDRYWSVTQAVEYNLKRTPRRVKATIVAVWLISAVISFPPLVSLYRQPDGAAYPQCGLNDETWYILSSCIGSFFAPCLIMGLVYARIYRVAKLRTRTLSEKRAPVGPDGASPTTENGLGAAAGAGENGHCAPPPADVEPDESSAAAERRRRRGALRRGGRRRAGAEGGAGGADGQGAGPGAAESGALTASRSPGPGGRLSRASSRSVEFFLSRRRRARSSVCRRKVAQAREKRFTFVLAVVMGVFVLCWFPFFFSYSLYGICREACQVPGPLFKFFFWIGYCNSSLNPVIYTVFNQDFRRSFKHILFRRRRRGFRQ
Sequence of Voltage-gated potassium channel subunit beta-2 (Rattus norvegicus) (P62483 whole entry, looked up): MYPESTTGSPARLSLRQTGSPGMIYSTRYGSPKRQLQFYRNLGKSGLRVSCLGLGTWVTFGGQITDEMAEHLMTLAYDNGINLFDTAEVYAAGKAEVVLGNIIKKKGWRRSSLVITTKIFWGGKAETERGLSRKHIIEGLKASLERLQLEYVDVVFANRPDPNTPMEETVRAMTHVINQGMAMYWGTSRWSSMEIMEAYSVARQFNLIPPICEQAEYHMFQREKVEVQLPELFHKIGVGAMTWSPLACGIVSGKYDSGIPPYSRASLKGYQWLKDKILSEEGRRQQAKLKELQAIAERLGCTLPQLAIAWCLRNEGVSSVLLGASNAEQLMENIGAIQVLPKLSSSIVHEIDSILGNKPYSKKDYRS
Sequence of Muscarinic acetylcholine receptor M4 (Homo sapiens) (P08173 whole entry, looked up): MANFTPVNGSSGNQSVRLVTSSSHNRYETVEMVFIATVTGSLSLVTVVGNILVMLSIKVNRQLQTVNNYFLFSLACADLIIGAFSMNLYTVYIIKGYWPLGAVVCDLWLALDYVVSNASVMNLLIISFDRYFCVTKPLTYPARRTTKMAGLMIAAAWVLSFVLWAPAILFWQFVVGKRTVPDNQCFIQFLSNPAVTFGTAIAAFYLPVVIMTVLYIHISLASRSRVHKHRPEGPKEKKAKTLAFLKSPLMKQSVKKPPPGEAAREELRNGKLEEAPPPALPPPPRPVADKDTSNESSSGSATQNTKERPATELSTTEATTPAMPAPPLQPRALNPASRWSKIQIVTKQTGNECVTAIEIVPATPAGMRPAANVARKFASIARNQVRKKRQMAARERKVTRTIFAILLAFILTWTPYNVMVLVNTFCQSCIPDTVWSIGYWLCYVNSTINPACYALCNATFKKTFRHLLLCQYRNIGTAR

Regarding `CNCCCN1c2ccccc2CCc2ccccc21`, the cell count in experiment [1] was 539. For the same molecule, the inhibition is -8.9% (inactive) in experiment [1]; -27% (inactive) in experiment [2]; 15.3% (inactive) in [4]; -1.03% (inactive) and 0.865% (inactive) in experiment [9]; 0.658% (inactive) in experiment [10]; 24.2% (inactive) in [11]. The molecule further yielded a nuclei count in experiment [2] of 118%. For the same molecule, the z-score is -1.38 in [3] (setting [14]), -0.202 in experiment [3] (setting [15]) and 2.91 in experiment [3] (setting [16]). The fluorescence slope in experiment [5] is -0.533 (inactive). In addition, the NADPH fluorescence slope in experiment [6] is -5.3e-05 (inactive). The slope in [7] was 0.00468 (inactive). For the same molecule, the outcome in experiment [8] was inactive.

On to `Cc1cnc(NC(=O)C2=C(O)c3ccccc3S(=O)(=O)N2C)s1`, for which the cell count in [1] was found to be 640. Moreover, the inhibition was 4.7% (inactive) in [1]; -46.4% (inactive) in experiment [2]; 30.1% (inactive) in experiment [4]; 0.844% (inactive) and -7.88% (inactive) in experiment [9]; 15.5% (inactive) in experiment [10]; 32.8% (inactive) in [11]. The nuclei count in experiment [2] amounted to 112%. Moreover, the z-score in experiment [3] (setting [14]) is -0.158; in experiment [3] (setting [15]) it was 0.936; in [3] (setting [16]), -1.17. In addition, the fluorescence slope in experiment [5] is -0.427 (inactive). In addition, the NADPH fluorescence slope in experiment [6] is -1.4e-05 (inactive). The slope in experiment [7] was 0.00455 (inactive). Besides, the molecule was called inactive in experiment [8].

Take `O=C(O)c1cc(=O)cc(C(=O)O)[nH]1`: the cell count in [1] was 482. The inhibition is 1.8% (inactive) in experiment [1]; -58.7% (inactive) in experiment [2]; 3.81% (inactive) in [9]; 13.7% (inactive) in experiment [10]; 20.1% (inactive) in experiment [11]. Moreover, in [12], the inhibition of aggregation is 0.2% (inactive). The figures for the nuclei count in [12] and in [2] were 98% and 188%, respectively. In addition, the fluorescence slope in experiment [5] is -0.603 (inactive); in experiment [13] it was 0.00559 (inactive). Further, in experiment [6], the NADPH fluorescence slope is -2e-06 (inactive).

Regarding `COC(=O)C1=C(C)NC(C)=C(C(=O)OC)C1c1ccccc1[N+](=O)[O-]`, in experiment [1], the cell count stood at 548. For the same molecule, the inhibition was -5.5% (inactive) in experiment [1]; -80.3% (inactive) in [2]; 13.3% (inactive) in experiment [4]; -13.6% (inactive) and -16.5% (inactive) in experiment [9]; 12.4% (inactive) in experiment [10]; 13.4% (inactive) in [11]. The molecule further gave a nuclei count in [2] of 116%. Besides, the z-score is 1.16 in experiment [3] (setting [14]), 0.789 in experiment [3] (setting [15]) and -0.998 in [3] (setting [16]). The fluorescence slope in experiment [5] was -0.461 (inactive). In [6], the NADPH fluorescence slope was -1.4e-05 (inactive). Also, the slope in experiment [7] was 0.00935 (inactive). The result in [8] was inactive.

Regarding `O=S(=O)(c1cccc2cnccc12)N1CCCNCC1`, in [1], the cell count came out at 401. Further, the inhibition was 4.2% (inactive) in experiment [1]; -37.4% (inactive) in experiment [2]; 21.2% (inactive) in [4]; 0.327% (inactive) in [9]; 18.3% (inactive) in [10]; 29.9% (inactive) in experiment [11]. Further, the nuclei count in experiment [2] stood at 120%. Also, the z-score in experiment [3] (setting [14]) is -0.577; in experiment [3] (setting [15]), 0.628; in [3] (setting [16]) it was -2.35. Also, the fluorescence slope in [5] was -0.463 (inactive). Besides, in [6], the NADPH fluorescence slope is -6.3e-05 (inactive). Moreover, the slope in experiment [7] is 0.00448 (inactive).

Regarding `C[C@H](CS)C(=O)N1CCC[C@H]1C(=O)O`, in experiment [1], the cell count amounted to 555. The inhibition in [1] was 1.6% (inactive); in [2], -80.8% (inactive); in experiment [4], 12.4% (inactive); in experiment [9], -3.81% (inactive) and 9.89% (inactive); in [10], -6.06% (inactive); in experiment [11], 12.3% (inactive). The molecule further returned a nuclei count in [2] of 124%. Also, the z-score in experiment [3] (setting [14]) is 0.625; in experiment [3] (setting [15]) it was -1.55; in experiment [3] (setting [16]), 1.02. In addition, the fluorescence slope in experiment [5] was -0.485 (inactive). In experiment [6], the NADPH fluorescence slope is -4e-05 (inactive). Further, the slope in [7] is 0.00488 (inactive).

The record behind these values is PubChem BioAssay.
